Screening data: PubChem BioAssay, National Center for Advancing Translational Sciences (NCATS)
Epigenetic reg: derepresses silenced GFP reporter in murine cells. murine LDR cells, GFP reporter derepression, 30 h. Potency, µM (doses to about 53.9 µM), without a hit: at the top dose GFP activation, actives largely listed as activators. hit rate 0.2% among 280,000. AID 1865; note: % of control where 0% means no effect; nearly all actives have a fitted effect of over 60% in size
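Readout is the number of GFP-expressing murine LDR cells, counted by cytometry following washing. Cells were treated with compound for 30 h at 37 C; the stably integrated CMV-GFP locus is normally silent.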
Vif-APOBEC3F blk: blocks the Vif interaction with APOBEC3F; hit rate 0.2% among 390,000; HeLa A3F-eYFP + Vif (tagged APOBEC3F with the HIV-1 protein that degrades it), YFP fluorescence increase; Potency, µM (series often up to 46.1 µM), for inactives: top-dose activity, negative = active; AID 602313; note: % of control where 0% means no effect; nearly all actives have a fitted effect of over 65% in size
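Fluorescence increase (Ex 488/Em 500-530) after overnight compound treatment at 37 deg C flags inhibition of Vif-driven A3F-eYFP loss in stable HeLa A3F-eYFP/Vif cells seeded overnight beforehand.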
PINK1 expr mod: changes PINK1 expression | hit rate 0.2% among 410,000 | PINK1 immunofluorescence, high-content cytometry, 24 h | AID 624263 | Potency, µM (highest dose often 76.6 µM), inactives show top-dose activation (PINK1 increase), hits mostly activators; active = well fitted activation curve with a large enough effect; inconclusive = small, poorly fitted or top-dose-only effect; cell line not stated here; note: % of control where 0% means no effect; nearly all actives have a fitted effect of over 65% in size
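PINK1 protein, normally rapidly degraded, was detected by immunofluorescence after 24 hour compound treatment of a stable cell line. Titration data (5 concentrations) came from laser-scanning cytometry, with CCCP-treated wells as controls.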
Vif-APOBEC3G blk: inhibitors of Vif-APOBEC3G interaction. Potency, µM (doses to about 46.1 µM), for inactives: at the highest dose activity, negative = active, most hits filed as inhibitors. Q9HC16. HeLa A3G-eYFP + Vif (tagged APOBEC3G with the HIV-1 protein that degrades it), YFP fluorescence, overnight. AID 602310. hit rate 0.076% among 410,000; note: % is set by controls: 0 for no effect and ±100 for the full control effect; nearly all actives have a fitted effect of over 60% in size
Target sequence (Q9HC16 whole entry, looked up): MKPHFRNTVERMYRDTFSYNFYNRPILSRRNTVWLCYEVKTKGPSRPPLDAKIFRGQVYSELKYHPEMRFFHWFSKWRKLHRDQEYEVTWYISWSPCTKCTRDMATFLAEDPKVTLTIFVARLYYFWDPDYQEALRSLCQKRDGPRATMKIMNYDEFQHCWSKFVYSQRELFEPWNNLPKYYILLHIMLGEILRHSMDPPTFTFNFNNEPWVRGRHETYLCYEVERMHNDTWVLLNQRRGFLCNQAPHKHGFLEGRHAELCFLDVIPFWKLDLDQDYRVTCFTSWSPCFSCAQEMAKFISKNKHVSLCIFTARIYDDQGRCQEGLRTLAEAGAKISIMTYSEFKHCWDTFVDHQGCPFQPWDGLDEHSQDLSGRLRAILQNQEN
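Read-out is eYFP fluorescence (Ex 488/Em 500-530) from Vif-expressing HeLa A3G-eYFP cells; more signal means A3G escaped Vif-mediated degradation. Cells plated overnight, compound pinned in, incubated overnight at 37 deg C.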
* marks the source's active call; other numbers are inactive results; ? = inconclusive; nt = no result shown; ! = repeats disagree; [ ] = remark or other dose. Compounds with a hit are over-represented: about 0.52% of the library has one in this group of screens. Unless noted, calls come from the whole dose curve; as a rule, active = well fitted curve in the direction sought with a large enough effect; inconclusive = small, poorly fitted or top-dose-only effect, or another doubt; inactive = no such curve, though single readings can be large; an effect the other way counts as inactive or inconclusive. Potency is the fitted concentration of half-maximal effect.

SMILES	Epigenetic reg	Vif-APOBEC3F blk	PINK1 expr mod	Vif-APOBEC3G blk
COc1ccc(-c2csc(/C(C#N)=C\c3ccc(O)c([N+](=O)[O-])c3)n2)cc1OC	-1.3%	-14.9%	1.6%	-0.2%
CCCOc1ccc2cc(C(=O)NCc3ccccc3)c(=O)oc2c1	nt	31.6µM*	8.0%	-229.1%
COc1cnc(-c2ccccn2)nc1Oc1ccc(F)cc1F	-0.5%	11.2µM*	-1.4%	-1.3%
COc1cccc(C2C=C(c3ccc(Br)s3)Nc3ncnn32)c1OC (stereo not given)	0.0%	?	3.7%	-1.1%
CCSc1ncc(Cl)c(C(=O)Nc2sc3c(c2C(=O)NCc2cccnc2)CCCC3)n1	7.5%	?	11.2µM*	0.7%
Cc1cc(F)ccc1S(=O)(=O)Nc1ccccc1C(=O)Nc1ncn[nH]1	-7.2%	-7.3%	1.8%	-2.5%
Cc1cccc(NCc2ccc(O)c3ncccc23)c1C	9.6%	?	15.8µM*	5.1%
O=C([C@@H]1C[C@@H](Sc2nc3ccccc3[nH]2)CN1Cc1ccc(Cl)cc1)N1CCN(c2ccccc2F)CC1	nt	nt	0.7%	nt
CN1C(=O)/C(=C\c2cc(N=Nc3ccccc3)ccc2O)SC1=S	-1.2%	2.3%	39.8µM*	0.5%
CCOc1ccc(CCNC(=O)C2CCC(=O)N2C2CCCCC2)cc1OCC (stereo not given)	-1.7%	-3.5%	3.98µM*	0.5%
N#CC(C#N)=Cc1cnc(N2CCN(c3ccccc3)CC2)s1	nt	?	31.6µM*	-11.1%
CN1CCN(Cc2cc(Cl)c3cccnc3c2OC(=O)c2cccs2)CC1	3.55µM*	?	-2.8%	-1.1%
Cc1cc(C)c2nccc(/C=C/c3ccc(N(C)C)cc3)c2c1	nt	nt	nt	10µM*
O=C(NC1CCCCCC1)c1ccc2c(c1)sc1nc(-c3ccccc3)cn12	1.4%	5.01µM*	-0.1%	-0.4%
N#C/C(=C\c1ccc(-c2ccccc2C(=O)O)o1)c1nc2ccccc2[nH]1	0.0%	22.4µM*!	1.8%	-8.7%
CC(C)(CO)NC(=O)c1cnn(-c2nccc(-c3ccc4c(c3)OCO4)n2)c1C1CC1	nt	nt	0.4%	nt
COc1ccc2c(c1)OC(C)CN(CCNC(=O)c1csc(-c3cccs3)n1)C2 (stereo not given)	nt	nt	-1.1%	nt
Cc1ccc(C(=O)NN2C(=O)/C(=C/c3cn(C)c4ccccc34)SC2=S)cc1	5.8%	?	-1.4%	-12.0%
Fc1ccc(COc2ccc3ccccc3c2CNc2nn[nH]n2)cc1	-1.1%	-0.7%	0.7%	12.6µM*
COc1ccccc1C1CN(CCNC(=O)c2cnsn2)Cc2ccccc2O1 (stereo not given)	nt	nt	0.7%	nt
COc1ccccc1C1CN(Cc2ccc(Sc3nncn3C)o2)Cc2ccccc2O1 (stereo not given)	nt	nt	0.5%	nt
Oc1c(CN2CCN(c3ccccc3)CC2)cc(Br)c2cccnc12	?	?	2.8%	1.2%
CNC(=O)c1sc2nc(-c3ccc(OC)cc3)cn2c1C	2.3%	1.5%	-1.3%	-5.2%
CCOC(=O)c1ccc(NC(=S)Nc2cccc(C)n2)cc1	-1.1%	11.2µM*	2.1%	2.7%
COc1ccc(NC(=O)c2sc3nc(C(F)(F)F)cc(C)c3c2N)cc1OC	14.1µM*	5.62µM*	39.8µM*	-14.0%
SMILES	Epigenetic reg	Vif-APOBEC3F blk	PINK1 expr mod	Vif-APOBEC3G blk
COC(=O)c1c(-c2ccccc2Cl)noc1/C=C/N(C)C	22.4µM*	?	2.9%	?
COc1ccc(CNC(=O)c2ccc(Cn3nc(C)c([N+](=O)[O-])c3C)o2)cc1	4.47µM*	6.6%	-1.3%	-8.7%
CCOC(=O)c1c(CN(CC)CC)n(-c2ccccc2)c2ccc(O)cc12	nt	-1.8%	1.1%	12.6µM*
COc1ccc(CN2CCCC(n3cc(C(=O)N4CCCCC4)nn3)C2)c(OC)c1OC (stereo not given)	nt	nt	1.8%	nt
Nc1c(C(=O)Nc2ccccc2F)sc2nc(-c3ccco3)ccc12	?	22.4µM*	22.1%[38.3 µM]	?
COC(=O)c1cc(=O)n(Cc2cccs2)c(=Nc2ccccc2)s1	17.8µM*	-0.2%	4.3%	-22.5%
CCOC(=O)N1CCN(C(=O)CCCCCn2c(=S)[nH]c3cc4c(cc3c2=O)OCO4)CC1	-6.2%	0.4%	3.0%	1.8%
Cc1ncc2c(c1CNC(=O)c1ccc3c(c1)OCO3)CCN(C(=O)c1cccc(-n3cccn3)c1)C2	nt	nt	-0.8%	nt
CCN=C1S/C(=C\c2ccc(N3CCOCC3)cc2C)C(=O)N1CC	0.0%	?	15.4%	?
O=C(NCCN1Cc2ccccc2OC(c2ccsc2)C1)c1cncs1 (stereo not given)	nt	nt	-0.9%	nt
COc1ccc(/C=C(/C#N)c2nc(-c3ccc(-c4ccccc4)cc3)cs2)cc1OC	10µM*	?	-0.4%	-4.9%
Fc1ccc(Br)cc1C1C=C(c2ccc(Br)s2)Nc2ncnn21 (stereo not given)	-1.1%	22.4µM*	17.6%	?
COc1ccc(C=NNc2ccc([N+](=O)[O-])cc2S(=O)(=O)Nc2ccccc2C(=O)O)cc1OC	nt	3.0%	-0.5%	2.6%
Cc1ccccc1Sc1c(C#N)c(-c2ccccc2)nn1C	-0.3%	-12.6%	7.08µM*	-1.6%
CO[C@H]1[C@H](NC(=O)c2ccsc2)c2ccccc2C12CCN(Cc1cc3ccccc3o1)CC2	nt	nt	-0.1%	nt
CC(C)C(NS(C)(=O)=O)c1nnc2n1CCN(Cc1ccc3cccnc3c1)CC2 (stereo not given)	nt	nt	1.3%	nt
COc1cc(/C=C2\SC(=S)N(Nc3ncc(C(F)(F)F)cc3Cl)C2=O)ccc1O	0.8%	22.4µM*	2.7%	?
COc1ccc(C(C)NC(=S)NCc2ccc(F)cc2)cc1 (stereo not given)	nt	?	1.3%	-0.1%
CC[n+]1ccc(/C=C/c2c[nH]c3ccccc23)cc1	nt	7.08µM*	25.1µM*	5.01µM*
O=C(NCCc1ccc(F)cc1)c1cccc2c1C(=O)c1ccc(N3CCC(Cc4ccccc4)CC3)cc1S2(=O)=O	nt	?	-0.9%	?
CC(C)C(=O)NC(=S)N(Cc1ccccc1)Cc1ccccc1	7.5%	-8.6%	0.9%	-5.0%
CC(C)(C)c1csc(NC(=O)c2ccccc2O)n1	nt	11.4%	28.2µM*	-2.2%
COc1ccc(C(=O)NCCN2Cc3ccccc3OC(c3ccsc3)C2)c(OC)n1 (stereo not given)	nt	nt	0.0%	nt
N#Cc1c(Cl)nsc1NC(=O)c1ccccc1	-1.0%	-13.3%	12.6µM*	5.3%
Cc1c(C(=O)NCCCN2CCCC2=O)cnn1-c1ncc2c(n1)-c1ccccc1CC2	nt	nt	-0.8%	nt
SMILES	Epigenetic reg	Vif-APOBEC3F blk	PINK1 expr mod	Vif-APOBEC3G blk
COc1cc(C(=O)Nc2ccc(N(C)C)cc2)cc(OC)c1OC	-5.5%	0.9%	11.2µM*	?
CN1C(=O)/C(=C\c2ccccc2OCc2ccccc2)SC1=S	nt	?	?	5.7%
Cc1cc(N(C)C)c(C)cc1/C=C/c1ccnc2ccccc12	nt	nt	nt	14.1µM*
CN(C)c1ccc(C=C2SC(=S)N(Cc3ccco3)C2=O)cc1	nt	?	17.7%	?
COc1ccc(-c2csc(/C(C#N)=C/Nc3ccc4c(c3)OCCO4)n2)cc1	10µM*	?	5.0%	2.7%
Nc1ccc(N2CCCCC2)cc1N1CCCCC1	-1.8%	?	15.8µM*	-18.2%
